Assay results reported in paper PMC7862700, “An all-to-all approach to the identification of sequence-specific readers for epigenetic DNA modifications on cytosine”.

Key:
Experiment in all cases: DAPPL (digital affinity profiling via proximity ligation, sequencing); 10 mM Tris-HCl pH 7.5, 50 mM NaCl, 1 mM DTT, 4% glycerol, room temperature, 30 min; GST-TFs on glutathione beads, 16-mer random dsDNA library, 0.1% formaldehyde crosslink after washing; high values mean tight binding
Conditions in all cases: protein: recombinant; tags: N-terminal GST; dsDNA, one strand shown
[1] = target: T1, FLI1 (Homo sapiens, UniProt Q01543 1-452)
T1 sequence: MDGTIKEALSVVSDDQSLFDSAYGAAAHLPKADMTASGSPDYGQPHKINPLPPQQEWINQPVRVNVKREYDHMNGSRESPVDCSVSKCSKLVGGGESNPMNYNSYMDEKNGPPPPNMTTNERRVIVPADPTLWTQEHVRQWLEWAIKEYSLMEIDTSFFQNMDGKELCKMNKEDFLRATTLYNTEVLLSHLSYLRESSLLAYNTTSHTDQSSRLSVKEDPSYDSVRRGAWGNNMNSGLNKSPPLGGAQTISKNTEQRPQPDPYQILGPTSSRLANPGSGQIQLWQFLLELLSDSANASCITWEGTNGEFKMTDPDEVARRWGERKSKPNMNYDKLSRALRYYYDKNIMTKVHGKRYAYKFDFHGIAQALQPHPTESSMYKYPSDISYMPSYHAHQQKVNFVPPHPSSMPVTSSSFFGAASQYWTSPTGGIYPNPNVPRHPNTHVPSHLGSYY
Outline: (§1)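 After expression in yeast as GST fusions, human transcription factors were bound to glutathione beads, DNA-barcoded and mixed with a tag-only sample. The pools were incubated with 200 nmole of a 16-mer random double-stranded DNA library in Tris/NaCl/DTT/glycerol buffer (30 min, room temperature), washed and crosslinked with 0.1% formaldehyde. Proximity ligation with BsaI/T4 ligase ran for 1 h at 37 °C, before PCR amplification and sequencing on an Illumina NextSeq500. Binding signal is a hexamer's read frequency for a factor divided by its frequency for the tag-only sample.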

[2] = target: T2, ELK1 (Homo sapiens, UniProt P19419 1-428)
T2 sequence: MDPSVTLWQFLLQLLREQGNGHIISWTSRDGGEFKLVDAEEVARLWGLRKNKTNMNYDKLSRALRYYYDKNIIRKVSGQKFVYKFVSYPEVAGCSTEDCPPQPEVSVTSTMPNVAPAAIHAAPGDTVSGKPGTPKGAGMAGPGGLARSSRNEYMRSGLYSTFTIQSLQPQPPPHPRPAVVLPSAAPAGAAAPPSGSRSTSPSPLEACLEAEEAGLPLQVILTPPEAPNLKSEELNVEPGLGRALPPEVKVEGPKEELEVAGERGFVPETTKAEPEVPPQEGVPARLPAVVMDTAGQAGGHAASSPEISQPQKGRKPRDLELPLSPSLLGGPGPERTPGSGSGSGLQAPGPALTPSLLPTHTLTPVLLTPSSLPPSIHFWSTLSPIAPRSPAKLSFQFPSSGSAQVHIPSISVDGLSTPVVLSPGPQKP
Outline: as §1

[3] = target: T3, GABPA (Homo sapiens, UniProt Q06546 1-454)
T3 sequence: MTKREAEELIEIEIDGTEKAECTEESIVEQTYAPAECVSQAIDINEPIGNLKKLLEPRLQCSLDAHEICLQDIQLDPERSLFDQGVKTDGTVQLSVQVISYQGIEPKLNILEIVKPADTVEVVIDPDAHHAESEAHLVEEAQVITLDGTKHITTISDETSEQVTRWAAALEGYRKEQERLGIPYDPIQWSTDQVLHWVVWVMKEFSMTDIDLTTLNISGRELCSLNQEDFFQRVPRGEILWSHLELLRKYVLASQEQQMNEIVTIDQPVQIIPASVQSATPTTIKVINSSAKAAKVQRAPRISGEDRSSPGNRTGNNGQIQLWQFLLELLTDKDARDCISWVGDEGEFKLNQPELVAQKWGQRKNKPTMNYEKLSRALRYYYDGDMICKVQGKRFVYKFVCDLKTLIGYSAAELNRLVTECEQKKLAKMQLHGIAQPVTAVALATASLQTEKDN
Outline: as §1

[4] = target: ELF1 (Homo sapiens, UniProt P32519 1-619)
Outline: as §1

[5] = target: T4, EHF (Homo sapiens, UniProt Q9NZC4 1-300)
T4 sequence: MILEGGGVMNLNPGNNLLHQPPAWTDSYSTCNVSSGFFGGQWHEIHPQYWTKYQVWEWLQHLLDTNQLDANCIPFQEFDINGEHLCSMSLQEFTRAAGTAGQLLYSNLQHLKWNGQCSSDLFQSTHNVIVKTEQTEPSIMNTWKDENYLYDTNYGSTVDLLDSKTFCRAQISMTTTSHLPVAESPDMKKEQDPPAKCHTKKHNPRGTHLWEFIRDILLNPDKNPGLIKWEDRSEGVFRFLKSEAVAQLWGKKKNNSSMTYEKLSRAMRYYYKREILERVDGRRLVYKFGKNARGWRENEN
Outline: as §1

[6] = target: SPI1 (Homo sapiens, UniProt P17947 1-270)
Outline: as §1

[7] = target: SPIB (Homo sapiens, UniProt Q01892 1-262)
Outline: as §1

[8] = target: T5, FEV (Homo sapiens, UniProt Q99581 1-238)
T5 sequence: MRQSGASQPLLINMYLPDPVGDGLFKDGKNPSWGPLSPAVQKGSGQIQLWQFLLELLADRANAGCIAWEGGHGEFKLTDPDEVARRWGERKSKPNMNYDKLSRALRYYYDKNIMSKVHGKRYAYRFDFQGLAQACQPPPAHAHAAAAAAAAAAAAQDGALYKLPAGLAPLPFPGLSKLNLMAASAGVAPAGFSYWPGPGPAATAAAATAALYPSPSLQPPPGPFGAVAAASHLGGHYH
Outline: as §1

[9] = target: ETV5 (Homo sapiens, UniProt P41161 1-510)
Outline: as §1

[10] = target: T6, SPIC (Homo sapiens, UniProt Q8N5J4 1-248)
T6 sequence: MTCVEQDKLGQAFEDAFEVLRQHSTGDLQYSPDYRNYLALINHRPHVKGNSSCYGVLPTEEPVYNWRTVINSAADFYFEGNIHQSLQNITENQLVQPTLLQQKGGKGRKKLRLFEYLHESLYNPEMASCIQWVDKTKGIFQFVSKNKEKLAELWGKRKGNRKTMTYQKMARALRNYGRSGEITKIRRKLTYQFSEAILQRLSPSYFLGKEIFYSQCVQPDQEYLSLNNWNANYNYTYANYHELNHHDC
Outline: as §1

[11] = target: ELF4 (Homo sapiens, UniProt Q99607 1-663)
Outline: as §1

[12] = target: T7, ELK4 (Homo sapiens, UniProt P28324-2 1-405)
T7 sequence: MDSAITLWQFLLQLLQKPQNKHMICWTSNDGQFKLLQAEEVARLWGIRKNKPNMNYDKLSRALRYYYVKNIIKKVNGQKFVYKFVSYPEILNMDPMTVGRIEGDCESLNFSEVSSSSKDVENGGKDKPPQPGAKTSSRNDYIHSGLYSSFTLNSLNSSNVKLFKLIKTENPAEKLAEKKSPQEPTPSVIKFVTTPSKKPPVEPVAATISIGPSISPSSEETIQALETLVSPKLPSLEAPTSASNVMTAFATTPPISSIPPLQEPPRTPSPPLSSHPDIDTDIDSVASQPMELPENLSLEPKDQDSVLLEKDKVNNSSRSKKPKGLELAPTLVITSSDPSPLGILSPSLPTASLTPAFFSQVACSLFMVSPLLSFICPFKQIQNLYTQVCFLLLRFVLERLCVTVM
Outline: as §1

[13] = target: T8, ETV2 (Homo sapiens, UniProt O00321 1-342)
T8 sequence: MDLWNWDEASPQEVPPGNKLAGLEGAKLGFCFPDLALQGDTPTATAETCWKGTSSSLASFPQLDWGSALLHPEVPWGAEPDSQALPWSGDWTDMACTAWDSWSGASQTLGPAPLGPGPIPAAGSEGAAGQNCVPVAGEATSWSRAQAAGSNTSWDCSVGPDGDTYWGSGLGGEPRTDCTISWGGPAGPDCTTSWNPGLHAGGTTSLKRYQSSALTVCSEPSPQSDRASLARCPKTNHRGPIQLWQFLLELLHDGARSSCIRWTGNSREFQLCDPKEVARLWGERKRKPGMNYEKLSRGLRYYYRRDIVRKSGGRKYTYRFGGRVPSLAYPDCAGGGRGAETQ
Outline: as §1

[14] = target: T9, ELF3 (Homo sapiens, UniProt P78545 1-371)
T9 sequence: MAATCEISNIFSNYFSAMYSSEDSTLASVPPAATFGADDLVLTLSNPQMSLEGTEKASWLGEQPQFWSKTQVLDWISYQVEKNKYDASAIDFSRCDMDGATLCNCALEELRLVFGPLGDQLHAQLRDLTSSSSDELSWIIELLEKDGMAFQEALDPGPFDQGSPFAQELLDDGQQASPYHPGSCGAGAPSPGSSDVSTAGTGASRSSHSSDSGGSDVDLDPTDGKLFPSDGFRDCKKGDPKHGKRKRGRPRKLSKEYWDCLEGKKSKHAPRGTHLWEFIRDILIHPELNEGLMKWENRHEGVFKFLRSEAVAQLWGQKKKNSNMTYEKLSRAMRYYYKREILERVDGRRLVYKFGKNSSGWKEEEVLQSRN
Outline: as §1

[15] = target: ETV1 (Homo sapiens, UniProt P50549 1-477)
Outline: as §1

[16] = target: T10, ELK3 (Homo sapiens, UniProt P41970 1-407)
T10 sequence: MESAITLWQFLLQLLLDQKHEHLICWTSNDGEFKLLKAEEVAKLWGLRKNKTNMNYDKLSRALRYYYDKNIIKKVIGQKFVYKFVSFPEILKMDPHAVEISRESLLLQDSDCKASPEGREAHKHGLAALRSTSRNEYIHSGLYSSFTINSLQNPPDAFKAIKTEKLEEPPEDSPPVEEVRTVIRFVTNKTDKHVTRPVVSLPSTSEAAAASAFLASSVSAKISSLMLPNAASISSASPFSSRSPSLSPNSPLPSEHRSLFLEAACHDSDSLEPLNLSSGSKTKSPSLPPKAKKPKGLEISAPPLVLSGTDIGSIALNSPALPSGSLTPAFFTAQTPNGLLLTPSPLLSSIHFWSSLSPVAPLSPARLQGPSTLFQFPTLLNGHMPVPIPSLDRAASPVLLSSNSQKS
Outline: as §1

[17] = target: T11, ERG (Homo sapiens, UniProt P11308 1-479)
T11 sequence: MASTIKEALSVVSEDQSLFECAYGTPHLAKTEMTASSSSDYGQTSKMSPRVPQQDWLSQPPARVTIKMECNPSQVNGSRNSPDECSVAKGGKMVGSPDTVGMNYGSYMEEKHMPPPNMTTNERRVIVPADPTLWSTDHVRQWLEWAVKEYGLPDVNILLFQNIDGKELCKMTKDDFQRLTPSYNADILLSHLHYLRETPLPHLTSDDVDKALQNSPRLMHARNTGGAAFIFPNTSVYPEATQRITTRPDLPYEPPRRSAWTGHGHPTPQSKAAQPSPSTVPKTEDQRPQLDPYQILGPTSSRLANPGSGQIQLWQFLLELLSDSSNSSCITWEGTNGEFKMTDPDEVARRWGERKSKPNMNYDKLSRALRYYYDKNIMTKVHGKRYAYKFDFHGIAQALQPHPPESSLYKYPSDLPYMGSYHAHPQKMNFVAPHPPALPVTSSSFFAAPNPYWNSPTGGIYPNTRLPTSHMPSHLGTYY
Outline: as §1

Sequence of ELF1 (P32519 whole entry): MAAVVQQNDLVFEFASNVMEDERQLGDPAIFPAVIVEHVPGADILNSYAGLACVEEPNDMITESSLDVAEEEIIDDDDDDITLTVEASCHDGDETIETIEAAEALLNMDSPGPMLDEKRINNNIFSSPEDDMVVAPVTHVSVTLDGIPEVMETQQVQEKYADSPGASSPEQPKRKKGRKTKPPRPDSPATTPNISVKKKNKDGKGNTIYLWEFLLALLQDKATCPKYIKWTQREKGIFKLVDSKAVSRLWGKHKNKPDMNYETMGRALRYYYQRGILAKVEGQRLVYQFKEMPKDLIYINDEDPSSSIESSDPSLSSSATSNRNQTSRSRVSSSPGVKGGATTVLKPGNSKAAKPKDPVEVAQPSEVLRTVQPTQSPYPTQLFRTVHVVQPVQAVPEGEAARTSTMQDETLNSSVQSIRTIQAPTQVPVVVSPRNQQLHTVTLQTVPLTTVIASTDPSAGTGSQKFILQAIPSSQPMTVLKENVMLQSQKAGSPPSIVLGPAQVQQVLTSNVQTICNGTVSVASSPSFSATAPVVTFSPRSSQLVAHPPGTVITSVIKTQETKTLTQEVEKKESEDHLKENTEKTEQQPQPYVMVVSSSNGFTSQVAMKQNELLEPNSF
Sequence of ETV5 (P41161 whole entry): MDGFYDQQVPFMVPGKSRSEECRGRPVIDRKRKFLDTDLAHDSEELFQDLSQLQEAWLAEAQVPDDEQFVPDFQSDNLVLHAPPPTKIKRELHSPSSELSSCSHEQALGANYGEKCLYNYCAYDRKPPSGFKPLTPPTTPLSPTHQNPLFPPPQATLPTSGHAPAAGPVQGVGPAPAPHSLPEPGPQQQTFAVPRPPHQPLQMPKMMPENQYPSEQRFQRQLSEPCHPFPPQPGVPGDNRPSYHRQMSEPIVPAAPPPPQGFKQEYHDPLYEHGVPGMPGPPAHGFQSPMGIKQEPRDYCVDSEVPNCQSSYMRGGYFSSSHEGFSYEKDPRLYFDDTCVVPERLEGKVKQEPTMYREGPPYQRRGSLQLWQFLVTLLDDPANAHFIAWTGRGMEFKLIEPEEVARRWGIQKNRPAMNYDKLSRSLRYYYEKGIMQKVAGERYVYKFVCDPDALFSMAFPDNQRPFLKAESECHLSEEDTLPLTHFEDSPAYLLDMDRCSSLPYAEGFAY
Sequence of ELF4 (Q99607 whole entry): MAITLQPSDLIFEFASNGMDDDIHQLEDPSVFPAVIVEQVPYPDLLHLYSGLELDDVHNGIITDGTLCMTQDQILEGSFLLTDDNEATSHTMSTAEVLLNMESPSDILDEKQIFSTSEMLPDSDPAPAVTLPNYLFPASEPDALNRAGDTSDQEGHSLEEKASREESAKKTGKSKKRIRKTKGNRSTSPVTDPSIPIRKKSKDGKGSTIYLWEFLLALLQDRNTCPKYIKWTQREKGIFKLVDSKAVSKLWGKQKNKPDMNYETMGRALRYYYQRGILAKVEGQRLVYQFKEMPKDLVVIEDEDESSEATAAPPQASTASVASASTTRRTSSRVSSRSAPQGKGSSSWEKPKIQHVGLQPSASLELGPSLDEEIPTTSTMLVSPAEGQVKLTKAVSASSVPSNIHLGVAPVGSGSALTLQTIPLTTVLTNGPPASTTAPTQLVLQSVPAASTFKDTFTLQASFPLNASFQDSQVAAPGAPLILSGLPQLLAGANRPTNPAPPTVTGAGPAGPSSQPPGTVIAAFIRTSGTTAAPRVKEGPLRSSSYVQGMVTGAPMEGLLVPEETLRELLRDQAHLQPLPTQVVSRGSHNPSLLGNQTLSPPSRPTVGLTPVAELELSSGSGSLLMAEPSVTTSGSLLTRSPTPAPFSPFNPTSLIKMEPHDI
Sequence of ETV1 (P50549 whole entry): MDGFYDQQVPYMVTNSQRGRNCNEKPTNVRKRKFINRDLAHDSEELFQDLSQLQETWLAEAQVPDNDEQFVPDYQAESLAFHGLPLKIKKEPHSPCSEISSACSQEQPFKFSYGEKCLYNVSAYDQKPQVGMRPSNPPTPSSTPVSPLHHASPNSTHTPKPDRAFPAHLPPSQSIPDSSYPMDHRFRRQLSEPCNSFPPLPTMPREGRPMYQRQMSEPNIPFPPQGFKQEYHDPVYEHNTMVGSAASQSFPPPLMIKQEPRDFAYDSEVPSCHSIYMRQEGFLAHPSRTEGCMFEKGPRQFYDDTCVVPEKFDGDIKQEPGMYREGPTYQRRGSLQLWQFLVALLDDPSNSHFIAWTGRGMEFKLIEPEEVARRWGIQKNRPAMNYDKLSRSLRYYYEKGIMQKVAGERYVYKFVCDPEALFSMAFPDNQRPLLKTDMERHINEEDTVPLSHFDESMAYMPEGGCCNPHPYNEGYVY
Sequence of SPIB (Q01892 whole entry): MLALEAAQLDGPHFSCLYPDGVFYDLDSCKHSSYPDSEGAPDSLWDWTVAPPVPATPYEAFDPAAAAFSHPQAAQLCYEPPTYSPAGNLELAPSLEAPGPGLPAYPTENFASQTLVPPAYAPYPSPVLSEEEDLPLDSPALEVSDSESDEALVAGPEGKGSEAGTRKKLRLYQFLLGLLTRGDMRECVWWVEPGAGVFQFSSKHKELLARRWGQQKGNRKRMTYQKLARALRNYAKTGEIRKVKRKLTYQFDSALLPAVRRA

Row | Sequence | binding signal [1] | binding signal [2] | binding signal [3] | binding signal [4] | binding signal [5] | binding signal [6] | binding signal [7] | binding signal [8] | binding signal [9] | binding signal [10] | binding signal [11] | binding signal [12] | binding signal [13] | binding signal [14] | binding signal [15] | binding signal [16] | binding signal [17]
1 | CTATGT | 1.11 fold enrichment (6-mer frequency, TF over GST control) | 1.11 fold enrichment (6-mer frequency, TF over GST control) | 1.22 fold enrichment (6-mer frequency, TF over GST control) | 1.09 fold enrichment (6-mer frequency, TF over GST control) | 1.03 fold enrichment (6-mer frequency, TF over GST control) | 1.04 fold enrichment (6-mer frequency, TF over GST control) | 1.15 fold enrichment (6-mer frequency, TF over GST control) | 1.09 fold enrichment (6-mer frequency, TF over GST control) | 1.01 fold enrichment (6-mer frequency, TF over GST control) | 1.01 fold enrichment (6-mer frequency, TF over GST control) | 1.18 fold enrichment (6-mer frequency, TF over GST control) | 1.15 fold enrichment (6-mer frequency, TF over GST control) | 1.14 fold enrichment (6-mer frequency, TF over GST control) | 1.23 fold enrichment (6-mer frequency, TF over GST control) | 1 fold enrichment (6-mer frequency, TF over GST control) |  | 
2 | CATGTA | 1.15 fold enrichment (6-mer frequency, TF over GST control) | 1.06 fold enrichment (6-mer frequency, TF over GST control) |  | 1.11 fold enrichment (6-mer frequency, TF over GST control) | 1.04 fold enrichment (6-mer frequency, TF over GST control) | 1.02 fold enrichment (6-mer frequency, TF over GST control) |  | 1.03 fold enrichment (6-mer frequency, TF over GST control) | 1.08 fold enrichment (6-mer frequency, TF over GST control) | 1.08 fold enrichment (6-mer frequency, TF over GST control) | 1.14 fold enrichment (6-mer frequency, TF over GST control) | 1.16 fold enrichment (6-mer frequency, TF over GST control) | 1.11 fold enrichment (6-mer frequency, TF over GST control) | 1.03 fold enrichment (6-mer frequency, TF over GST control) | 1.06 fold enrichment (6-mer frequency, TF over GST control) | 1.13 fold enrichment (6-mer frequency, TF over GST control) | 
3 | ACACCA | 1.01 fold enrichment (6-mer frequency, TF over GST control) | 1.15 fold enrichment (6-mer frequency, TF over GST control) |  | 1.05 fold enrichment (6-mer frequency, TF over GST control) | 1.04 fold enrichment (6-mer frequency, TF over GST control) |  |  | 1.03 fold enrichment (6-mer frequency, TF over GST control) | 1.04 fold enrichment (6-mer frequency, TF over GST control) | 1.13 fold enrichment (6-mer frequency, TF over GST control) | 1.02 fold enrichment (6-mer frequency, TF over GST control) | 1.08 fold enrichment (6-mer frequency, TF over GST control) | 1.05 fold enrichment (6-mer frequency, TF over GST control) | 1.01 fold enrichment (6-mer frequency, TF over GST control) |  |  | 1.01 fold enrichment (6-mer frequency, TF over GST control)
